Holding throughout (experiment): glycan array binding signal (z-score within array); higher = stronger binding
Holding throughout (settings): glycan notation: IUPAC condensed, linker removed

Test [1] has as its target Gal(b1-3)GalNAc(b1-4)[Neu5Gc(a2-3)]Gal(b1-4)Glc. Summed up: (§1)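 Glycan array binding is given as a within-array Z-score, which can be read as non-binding when negative. The arrays, 3228 of them, came from the Consortium for Functional Glycomics database and were retained only where the protein sequence was available. Z-scores were averaged across arrays of the same protein sequence at different concentrations or buffers and across linkers.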

The target of test [2] is Neu(a2-3)Gal(b1-4)Glc. Summed up: as §1
Test [3] deals with Neu(a2-6)Gal(b1-4)Glc. Summed up: as §1
Test [4] deals with Neu5Ac(a2-3)Gal(b1-3)GalNAc(b1-4)Gal(b1-4)Glc. Summed up:
as §1

The target in test [5] is Neu5Ac(a2-3)Gal(b1-3)GlcNAc(b1-3)[Fuc(a1-3)[Gal(b1-4)]GlcNAc(b1-6)]Gal(b1-4)Glc. Summed up: as §1
Test [6] deals with Neu5Ac(a2-3)Gal(b1-4)[Fuc(a1-3)]GlcNAc6S(b1-3)Gal(b1-4)Glc. Summed up:
as §1

Test [7] has as its target Neu5Ac(a2-3)Gal6S(b1-4)[Fuc(a1-3)]GlcNAc6S(b1-3)Gal(b1-4)Glc. Summed up:
as §1

The target of test [8] is Neu5Ac(a2-6)Gal(b1-4)GlcNAc(b1-3)[Neu5Ac(a2-6)Gal(b1-4)GlcNAc(b1-6)]Gal(b1-4)Glc. Summed up:
as §1

Test [9] concerns the target Neu5Ac(a2-9)Neu5Ac(a2-3)Gal(b1-4)Glc. Summed up: as §1
The target in test [10] is Neu5Gc(a2-3)Gal(b1-4)Glc. Summed up:
as §1

The target in test [11] is Gal(b1-3)GalNAc(b1-4)Gal3S(b1-4)Glc. Summed up:
as §1

Test [12] has as its target Gal(b1-3)GalNAc(b1-4)[Neu5Ac(a2-3)]Gal(b1-4)Glc. Summed up: as §1
Test [13] addresses Gal(b1-3)[Neu5Ac(a2-6)]GalNAc(b1-4)Gal(b1-4)Glc. Summed up: as §1
Test [14] addresses Gal(b1-4)GlcNAc(b1-2)[Gal(b1-4)GlcNAc(b1-4)]Man(a1-3)[Gal(b1-4)GlcNAc(b1-2)Man(a1-6)]Man(b1-4)GlcNAc(b1-4)GlcNAc. Summed up: as §1
The target of test [15] is Gal(b1-4)GlcNAc(b1-3)Fuc. Summed up:
as §1

The target of test [16] is Glc(a1-3)Glc. Summed up: as §1
For test [17], the target named is Glc(a1-3)Glc(a1-3)Man(a1-2)Man(a1-2)Man(a1-3)[Man(a1-3)[Man(a1-6)]Man(a1-6)]Man(b1-4)GlcNAc. Summed up: as §1
Test [18] addresses Glc(a1-6)Glc(a1-6)Glc(a1-6)Glc(a1-6)Glc. Summed up:
as §1

For test [19], the target named is Glc(a1-6)Glc(a1-6)Glc(a1-6)Glc(a1-6)Glc(a1-6)Glc(a1-6)Glc(a1-6)Glc(a1-6)Glc. Summed up:
as §1

The target of test [20] is Glc(b1-2)Glc. Summed up: as §1
Test [21] concerns the target Glc(b1-3)Glc(b1-3)Glc(b1-3)Glc(b1-3)Glc(b1-3)Glc(b1-3)Glc(b1-3)Glc(b1-3)Glc(b1-3)Glc(b1-3)Glc. Summed up: as §1
For test [22], the target named is Glc(b1-4)Glc(b1-4)Glc(b1-4)Glc(b1-4)Glc(b1-4)Glc(b1-4)Glc. Summed up:
as §1

Test [23] has as its target Glc(b1-4)Glc(b1-4)Glc(b1-4)Glc(b1-4)Glc(b1-4)Glc(b1-4)Glc(b1-4)Glc(b1-4)Glc. Summed up:
as §1

In test [24] the target is Glc(b1-6)Glc(b1-6)Glc(b1-6)Glc. Summed up: as §1
For test [25], the target named is GlcA(b1-3)GlcNAc(b1-4)GlcA(b1-3)GlcNAc(b1-4)GlcA(b1-3)GlcNAc(b1-4)GlcA(b1-3)GlcNAc(b1-4)GlcA(b1-3)GlcNAc(b1-4)GlcA(b1-3)GlcNAc(b1-4)GlcA(b1-3)GlcNAc. Summed up:
as §1

In test [26] the target is GlcNAc(a1-4)Gal. Summed up: as §1
Test [27] addresses GlcNAc(b1-2)Man. Summed up: as §1
The target of test [28] is GlcNAc(b1-4)GlcNAc. Summed up:
as §1

For test [29], the target named is Man(a1-2)Man(a1-2)Man(a1-3)[Man(a1-2)Man(a1-3)[Man(a1-2)Man(a1-6)]Man(a1-6)]Man(b1-4)GlcNAc(b1-4)GlcNAc. Summed up: as §1
Test [30] has as its target Man(a1-3)[Man(a1-6)]Man. Summed up: as §1
Test [31] concerns the target Neu5Ac(a2-3)Gal. Summed up:
as §1

Test [32] concerns the target Neu5Ac(a2-3)Gal(b1-3)GalNAc(b1-4)[Neu5Ac(a2-3)]Gal(b1-4)Glc. Summed up:
as §1

Test [33] addresses Neu5Ac(a2-3)Gal(b1-4)[Fuc(a1-3)]GlcNAc(b1-3)Gal. Summed up:
as §1

In test [34] the target is Neu5Ac(a2-3)[GalNAc(b1-4)]Gal(b1-3)GalNAc(b1-4)[Neu5Ac(a2-3)]Gal(b1-4)Glc. Summed up:
as §1

In test [35] the target is Neu5Ac(a2-3)[GalNAc(b1-4)]Gal(b1-4)Glc. Summed up: as §1
Test [36] addresses Neu5Ac(a2-8)Neu5Ac(a2-3)[Gal(b1-3)GalNAc(b1-4)]Gal(b1-4)Glc. Summed up:
as §1

The target in test [37] is Neu5Ac(b2-3)Gal(b1-4)Glc. Summed up: as §1
For test [38], the target named is Rha(a1-6)Glc. Summed up: as §1
Test [39] has as its target Gal(b1-3)GlcNAc(b1-3)Gal(b1-4)Glc. Summed up:
as §1

Test [40] has as its target Neu(a2-3)Gal6S(b1-4)[Fuc(a1-3)]GlcN(b1-3)Gal(b1-4)Glc. Summed up: as §1
The target in test [41] is Neu5Ac(a2-3)Gal(b1-4)[Fuc(a1-3)]GlcNAc(b1-3)Gal(b1-4)Glc. Summed up:
as §1

The target in test [42] is Neu5Ac(a2-3)Gal6S(b1-4)[Fuc(a1-3)]GlcNAc(b1-3)Gal(b1-4)Glc. Summed up: as §1
Test [43] has as its target Neu5Ac(a2-8)Neu5Ac(a2-8)Neu5Ac(a2-8)Neu5Ac(a2-8)Neu5Ac(a2-8)Neu5Ac(a2-8)Neu5Ac. Summed up:
as §1

For test [44], the target named is Neu5Ac(a2-8)Neu5Ac(a2-8)Neu5Ac(a2-8)Neu5Ac(a2-8)Neu5Ac(a2-8)Neu5Ac(a2-8)Neu5Ac(a2-8)Neu5Ac(a2-8)Neu5Ac. Summed up: as §1
The target of test [45] is Neu5Ac(a2-8)Neu5Ac(a2-8)Neu5Ac(a2-8)Neu5Ac(a2-8)Neu5Ac(a2-8)Neu5Ac(a2-8)Neu5Ac(a2-8)Neu5Ac(a2-8)Neu5Ac(a2-8)Neu5Ac(a2-8)Neu5Ac. Summed up: as §1
For test [46], the target named is Neu5Ac9Ac(a2-6)Gal(b1-4)GlcNAc. Summed up: as §1

The sample as a whole holds a higher share of the strongest signals than the screen did.

B1: MIC13 (Toxoplasma gondii), A0A125YWL1 (protein)
chain: IQLRQHRNGLGVEQSFVSEETDIVGGRISSLQAELDSYCHNRYKQLCDGGNKKFCDKTGVARYGTGIQSQQTAEWRCYFAEVLKPSGRKVQCVDDCGNYFPCLGVVDPNDTFHATAHNQILNFIKDGVEKHCSPFQMAGNNYCQGVLADTVARKDTGTASQKAKAWRCYKKDSLTYEARSICVDNCGGEIECPGGRSETSGELLSQHYTREKELQKVIESQSAPCHDACVATPINPPICADTESLLQSTKRSRAQRFIDDACQKLFNCHCKKDKKFCTTVVARKDRGRAGSQNDAEWRCYSLEELDFQKTNPSCIDECGNELPCQGAVPEESTHHITWTKLPSKIDEATQKFCTERQRAANDYCASEFADSLARYGPGAGDQTSQFRCIKKAAMRADAEGQCADSCKGTETCGGGRSRLDGPLSVDDVLNAHEGISEAMKSASTEC
Consider B1, for which the “glycan array binding signal (z-score)” value was -0.151 in test [1]; -0.234 in test [2]; -0.287 in [3]; -0.287 in test [4]; -0.243 in [5]; 0.435 in test [6]. Further, the “glycan array binding signal (z-score)” value is 2.31 in [7], -0.287 in test [8], 8.12 in test [9] and -0.038 in [10].

B2: MIC4-A5 (Toxoplasma gondii), Q9XZH7 (protein)
chain: SPDFHDEVECVHTGNIGSKAQTIGEVKRASSLSECRARCQAEKECSHYTYNVKSGLCYPKRGKPQFYKYLGDMTGSRTCDTS
Consider B2, for which the “glycan array binding signal (z-score)” value is 5.56 in test [11]; 5.3 in test [12]; 4.89 in test [1]; 6.12 in test [13]; 3.22 in [14]; -0.248 in test [15]. For the same molecule, the “glycan array binding signal (z-score)” value in test [16] is -0.306; in test [17] it was -0.323; in test [18], -0.323; in [19] it was -0.323; in test [20], -0.32; in [21] it was -0.323. For the same molecule, the “glycan array binding signal (z-score)” value in test [22], in test [23], in [24], in [25], in [26] and in [27] was -0.323 in each case. The “glycan array binding signal (z-score)” value was -0.323 in [28]; -0.323 in test [29]; -0.323 in test [30]; -0.323 in test [31]; -0.191 in [32]; -0.323 in [33]. Moreover, the “glycan array binding signal (z-score)” value in test [34] was -0.323; in test [35], -0.311; in test [36], 6.1; in test [37], -0.32; in test [38] it was -0.322.

B3: MIC1 (Neospora caninum), Q8WRS0 (protein)
chain: AGAKTYGEASQPSASARSLQGALDTWCQEVFKKLCDDGYSKMCIPANQVVARQGLGRKDQQKLVWRCYDSAAFLAEGDENNVLSCVDDCGVSIPCPGGVDRDNSTHATRHDELSQLIKEGVVRYCSGFQAAANSYCNKRYPGTVARKSKGFGHKEPVKWRCYKPESLLFSVFSECVSNCGTTWSCPGGRLGTATNLDKKHFTDESGILQALTSVPKACPVGLVCLPRDQNPPACLDDNGNVPE
As to B3, the “glycan array binding signal (z-score)” value is -0.344 in [12]; -0.441 in test [39]; -0.422 in test [2]; -0.441 in test [40]; -0.359 in test [41]; 0.848 in [6]. The “glycan array binding signal (z-score)” value in [42] is 6.08; in test [7], 4.92; in [43], 0.538; in test [44] it was -0.166; in test [45], -0.291; in [46], -0.428.

Values taken from the supplement of paper PMC8728848.
